Results filed as inconclusive are left out. The source made the active and inactive calls. The calls were made as follows, unless noted: active = hit-call score of the fitted dose curve at least 0.9, where 1 is the maximum; inconclusive = response in the unintended direction; inactive = score below 0.9.

Test [1] can be described thus: ATG_TCF_b_cat_CIS: Attagene CIS-FACTORIAL HepG2 Assay for human T-Cell-Factor with beta-catenin (TCF/b-cat) (AID 2282965; active = hit-call score of the fitted dose curve at least 0.9, where 1 is the maximum; inactive = score below 0.9). As to conditions: HepG2 TCF/beta-catenin cis-reporter transcription, actives raise or lower the signal. A digest of the protocol: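 In this cis-format system, transfected HepG2 cells report endogenous transcription factor activity. Readout after 24 h exposure is reporter transcript abundance from RT-PCR and capillary electrophoresis, analysed for gain or loss of signal versus DMSO.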

Test [2] is described as follows: ATG_TAL_CIS: Attagene CIS-FACTORIAL HepG2 Assay for human TAL Basal Promoter (AID 2282966; active = hit-call score of the fitted dose curve at least 0.9, where 1 is the maximum; inactive = score below 0.9;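 also: background control endpoint measuring basal TAL promoter reporter mRNA not a specific factor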). As to conditions: HepG2 Attagene cis-factorial TAL promoter reporter; actives raise or lower the signal. The procedure, abridged:
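After 24 hours of chemical exposure, transfected HepG2 cells yielded RNA that was converted to 6-FAM-labelled, HpaI-digested reporter fragments for capillary electrophoresis. Values derive from bidirectional fitting against DMSO controls.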

Test [3] can be described thus: ATG_TGFb_CIS: Attagene CIS-FACTORIAL HepG2 Assay for human Transforming Growth Factor (TGF) (AID 2282967; active = hit-call score of the fitted dose curve at least 0.9, where 1 is the maximum; inactive = score below 0.9). The settings on record: HepG2 Attagene CIS TGFb reporter, mRNA transcription; actives raise or lower the signal. A digest of the protocol: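 Transient MRTU transfection of HepG2 (FuGene 6). Dose 24 h. TriZol RNA, oligo(dT) RT, PCR, 6-FAM primer extension, HpaI cut, CE. Bidirectional fit, DMSO = baseline.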

The nature of test [4]: ATG_VDRE_CIS: Attagene CIS-FACTORIAL HepG2 Assay for human Vitamin D Receptor Element (VDRE) (AID 2282968; active = hit-call score of the fitted dose curve at least 0.9, where 1 is the maximum; inactive = score below 0.9). The settings on record: HepG2 VDRE cis-reporter transcription, actives raise or lower the signal. A digest of the protocol:
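Transfected HepG2 reporter cells, chemical treatment 24 h. RNA isolated, cDNA amplified with reporter-specific primers, products analysed by capillary electrophoresis. Endpoint fitted in both directions versus DMSO.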

The target in test [5] is Nuclear receptor subfamily 1 group I member 3 (Homo sapiens) (UniProt Q14994). Put plainly: ATG_CAR_TRANS: Attagene TRANS-FACTORIAL HepG2 Assay for human Constitutive Androstane Receptor (CAR) (AID 2282969).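 Also: activators raise reporter mRNA above DMSO so AC50 marks induction.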 The settings on record: HepG2 Attagene TRANS-FACTORIAL CAR reporter. A digest of the protocol:
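Steps: transient transfection of HepG2 with multiple GAL4-UAS reporter units; 24 h compound incubation; RNA isolation, RT-PCR, 6-FAM primer extension, HpaI digest; capillary electrophoresis. Gain-of-signal relative to DMSO negative control.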

For test [6], the target named is Estrogen receptor (Homo sapiens) (UniProt P03372). Kind of test: ATG_ERa_TRANS: Attagene TRANS-FACTORIAL HepG2 Assay for human Estrogen Receptor alpha (ERa) (AID 2282970). As to conditions: HepG2 Attagene TRANS ERa GAL4 reporter, mRNA. A digest of the protocol:
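Liver-derived HepG2 cells expressing chimeric nuclear receptor-Gal4 proteins from transient transfection were exposed for 24 hours. Gain of reporter mRNA signal versus DMSO, read by capillary electrophoresis of FAM-labelled PCR products, was recorded.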

Test [7] addresses X-box-binding protein 1 (Homo sapiens) (UniProt P17861). Put plainly: ATG_Xbp1_CIS: Attagene CIS-FACTORIAL HepG2 Assay for human X-box Binding Protein 1 (XBP1) (AID 2282972; active = hit-call score of the fitted dose curve at least 0.9, where 1 is the maximum; inactive = score below 0.9). As to conditions: HepG2 XBP1 cis-element reporter, Attagene multiplex; actives raise or lower the signal. The procedure, abridged:
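Multiplexed cis-reporter readout in transfected HepG2 liver cells. Exposure lasted 24 hours. Activity in either direction was fitted against DMSO as negative control and baseline.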

The nature of test [8]: ATG_M_19_TRANS: Attagene TRANS-FACTORIAL HepG2 Assay for M19 Transcription Factor (Internal Marker) (AID 2282974). The settings on record: HepG2 Attagene TRANS-FACTORIAL M19 internal marker reporter. A digest of the protocol: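 Background-control readout: after 24 h chemical exposure of transfected HepG2 carrying GAL4-driven reporter units, RNA was reverse-transcribed, amplified, fluorescently labeled and sized by capillary electrophoresis; gain-of-signal fit against DMSO.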

Test [9] addresses Glucocorticoid receptor (Homo sapiens) (UniProt P04150). Put plainly: ATG_GR_TRANS: Attagene TRANS-FACTORIAL HepG2 Assay for human Glucocorticoid Receptor (GR) (AID 2282978).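 Also: activators score as hits since higher reporter transcript over DMSO is fitted.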 The settings on record: HepG2 Attagene TRANS GR reporter, mRNA transcription. The procedure, abridged:
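Readout is reporter transcript from a chimeric GR-Gal4 acting on GAL4-UAS in transfected human HepG2 liver cells after 24 h exposure, quantified by RT-PCR and capillary electrophoresis. Activation fitted upward against DMSO.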

Test [10] concerns the target Bile acid receptor (Homo sapiens) (UniProt Q96RI1). Put plainly: ATG_FXR_TRANS: Attagene TRANS-FACTORIAL HepG2 Assay for Farnesoid X Receptor (FXR) (AID 2282979).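 Also: hits raise reporter mRNA above DMSO so AC50 marks FXR activation.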 As to conditions: HepG2 Attagene TRANS FXR-GAL4 reporter transcription. A digest of the protocol:
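Transient transfection of HepG2 with multiplexed GAL4-UAS reporter units; exogenous FXR-GAL4 chimera. Dose 24 h → TriZol RNA → oligo(dT) RT → PCR, 6-FAM primer extension, HpaI cut → CE. Gain vs DMSO.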

The target in test [11] is Oxysterols receptor LXR-alpha (Homo sapiens) (UniProt Q13133). Put plainly: ATG_LXRa_TRANS: Attagene TRANS-FACTORIAL HepG2 Assay for human Liver X Receptor alpha (LXRa) (AID 2282980). As to conditions: HepG2 Attagene TRANS reporter, LXRa transactivation. The procedure, abridged:
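Transfect HepG2 with GAL4-UAS multiplex reporter constructs (TRANS format, chimeric receptor-GAL4); treat 24 h; extract RNA, reverse-transcribe, PCR-amplify, FAM-label, HpaI-digest; resolve fragments by capillary electrophoresis. Upward response vs DMSO.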

Test [12] addresses Oxysterols receptor LXR-beta (Homo sapiens) (UniProt P55055). Put plainly: ATG_LXRb_TRANS: Attagene TRANS-FACTORIAL HepG2 Assay for human Liver X Receptor beta (LXRb) (AID 2282981). The settings on record: HepG2 Attagene TRANS GAL4-LXRb reporter, mRNA. The procedure, abridged: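 Liver-derived HepG2 cells transfected with Gal4-responsive reporters were dosed for 24 h. Activation was scored as rise in reporter mRNA, by RT-PCR and capillary electrophoresis, above DMSO baseline.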

Test [13] can be described thus: ATG_M_06_TRANS: Attagene TRANS-FACTORIAL HepG2 Assay for M06 Transcription Factor (Internal Marker) (AID 2282983).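 Also: reporter transcript level by RT-PCR then capillary electrophoresis fluorescence.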 The settings on record: HepG2 Attagene TRANS M06 internal marker reporter. The procedure, abridged: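 Background control endpoint: reporter mRNA from transiently transfected HepG2 after 24 h dosing, detected by RT-PCR with capillary electrophoresis fluorescence. Analysed for gain versus DMSO.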

Test [14] in a line: ATG_M_32_TRANS: Attagene TRANS-FACTORIAL HepG2 Assay for M32 Transcription Factor (Internal Marker) (AID 2282984).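 Also: transcript level of a background control reporter unit measured by RT-PCR and capillary electrophoresis.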 As to conditions: HepG2 Attagene TRANS M32 internal marker reporter. A digest of the protocol: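 Fluorescence-detected mRNA induction, HepG2 liver cells, 24 h after dosing. Multiple GAL4-UAS reporter units introduced by transient transfection; background-control endpoint analysed for gain of signal against DMSO.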

In test [15] the target is Nuclear receptor subfamily 4 group A member 2 (Homo sapiens) (UniProt P43354). Put plainly: ATG_NURR1_TRANS: Attagene TRANS-FACTORIAL HepG2 Assay for human Nuclear Receptor Related Protein 1 (NURR1) (AID 2282985). The settings on record: HepG2 Attagene TRANS reporter, mRNA readout. The procedure, abridged: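 Chimeric NR-Gal4 proteins were expressed in human HepG2 cells bearing GAL4-UAS reporter units, and induced reporter mRNA was quantified 24 h post-dosing by RT-PCR and capillary electrophoresis.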

Test [16] addresses Transcriptional activator Myb (Homo sapiens) (UniProt P10242). Kind of test: ATG_Myb_CIS: Attagene CIS-FACTORIAL HepG2 Assay for human Myeloblastosis (Myb) Proto-Oncogene Transcription Factor (AID 2282986; active = hit-call score of the fitted dose curve at least 0.9, where 1 is the maximum; inactive = score below 0.9). The settings on record: HepG2 Attagene CIS-FACTORIAL Myb reporter transcription; actives raise or lower the signal. A digest of the protocol:
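Reporter mRNA is quantified by RT-PCR and capillary electrophoresis 24 h after dosing HepG2 cells transfected with cis-regulated reporter units, which track endogenous transcription factor activity. Gain and loss of signal are fitted versus DMSO baseline.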

Test [17] concerns the target Steroid hormone receptor ERR1 (Homo sapiens) (UniProt P11474). Kind of test: ATG_ERRa_TRANS: Attagene TRANS-FACTORIAL HepG2 Assay for human Estrogen-Related Receptor alpha (ERRa) (AID 2282971). As to conditions: HepG2 Attagene TRANS reporter, ERRa transactivation. The procedure, abridged: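 Reporter transcript induction was quantified by RT-PCR and capillary electrophoresis of FAM-labelled, HpaI-cut products after 24 h treatment of HepG2 cells carrying transiently transfected GAL4-UAS reporter units and an exogenous ERRa-Gal4 fusion; activity scored as increase over DMSO.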

The nature of test [18]: ATG_GAL4_TRANS: Attagene TRANS-FACTORIAL HepG2 Assay for GAL4 (Internal Marker) (AID 2282976). As to conditions: HepG2 Attagene TRANS GAL4 internal marker reporter. A digest of the protocol: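 First, HepG2 cells were transfected with reporter units under GAL4-UAS control. Next, they were treated with chemical for 24 h. Finally, RNA was reverse-transcribed, PCR-amplified, FAM-labelled and resolved by capillary electrophoresis, with induction scored against DMSO.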

Test [19] deals with Hepatocyte nuclear factor 4-alpha (Homo sapiens) (UniProt P41235). Put plainly: ATG_HNF4a_TRANS: Attagene TRANS-FACTORIAL HepG2 Assay for human Hepatocyte Nuclear Factor 4 alpha (HNF4a) (AID 2282982). The settings on record: HepG2 HNF4a transactivation reporter, mRNA readout. A digest of the protocol: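 Using HepG2 liver cells transfected with GAL4-UAS reporter units, chemical-induced mRNA increases were assessed after 24 hours. Fluorescent RT-PCR fragments were separated by capillary electrophoresis and compared with DMSO negative controls.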
Sequence of Hepatocyte nuclear factor 4-alpha (Homo sapiens) (P41235 whole entry, looked up, the tested form may be a part): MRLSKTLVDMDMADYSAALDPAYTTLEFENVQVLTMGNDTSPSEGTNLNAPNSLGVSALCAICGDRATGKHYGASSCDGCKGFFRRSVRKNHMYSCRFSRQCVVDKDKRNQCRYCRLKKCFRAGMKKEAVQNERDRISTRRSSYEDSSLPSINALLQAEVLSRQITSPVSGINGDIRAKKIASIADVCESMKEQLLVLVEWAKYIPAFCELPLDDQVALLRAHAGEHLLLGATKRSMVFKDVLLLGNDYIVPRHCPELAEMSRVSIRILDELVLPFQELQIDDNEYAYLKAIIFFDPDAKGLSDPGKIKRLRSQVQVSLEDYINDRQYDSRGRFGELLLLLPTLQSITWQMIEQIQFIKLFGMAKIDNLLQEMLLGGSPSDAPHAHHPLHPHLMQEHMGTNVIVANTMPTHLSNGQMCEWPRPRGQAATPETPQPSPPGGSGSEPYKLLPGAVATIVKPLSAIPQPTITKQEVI

Sequence of X-box-binding protein 1 (Homo sapiens) (P17861 whole entry, looked up): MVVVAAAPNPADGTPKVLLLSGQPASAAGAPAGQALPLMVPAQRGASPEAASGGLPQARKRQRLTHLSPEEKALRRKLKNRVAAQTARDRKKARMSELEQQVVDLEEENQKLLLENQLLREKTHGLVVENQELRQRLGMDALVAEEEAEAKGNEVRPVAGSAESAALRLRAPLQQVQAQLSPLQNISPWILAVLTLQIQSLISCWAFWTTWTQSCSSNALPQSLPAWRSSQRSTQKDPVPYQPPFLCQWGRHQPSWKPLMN
Sequence of Bile acid receptor (Homo sapiens) (Q96RI1 whole entry, looked up, the tested form may be a part): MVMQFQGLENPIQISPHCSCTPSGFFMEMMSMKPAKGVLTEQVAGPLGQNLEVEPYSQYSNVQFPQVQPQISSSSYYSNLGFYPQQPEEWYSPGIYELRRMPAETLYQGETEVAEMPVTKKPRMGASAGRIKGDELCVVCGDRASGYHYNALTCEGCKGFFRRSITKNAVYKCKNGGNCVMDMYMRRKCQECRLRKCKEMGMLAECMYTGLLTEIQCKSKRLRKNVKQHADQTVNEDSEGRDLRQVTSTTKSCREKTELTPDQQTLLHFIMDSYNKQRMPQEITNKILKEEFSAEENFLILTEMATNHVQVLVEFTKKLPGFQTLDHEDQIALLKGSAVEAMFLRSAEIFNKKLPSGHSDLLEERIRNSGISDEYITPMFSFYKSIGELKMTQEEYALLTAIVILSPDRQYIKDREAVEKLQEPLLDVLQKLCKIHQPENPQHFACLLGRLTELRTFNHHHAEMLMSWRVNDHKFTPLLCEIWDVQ
Sequence of Oxysterols receptor LXR-alpha (Homo sapiens) (Q13133 whole entry, looked up, the tested form may be a part): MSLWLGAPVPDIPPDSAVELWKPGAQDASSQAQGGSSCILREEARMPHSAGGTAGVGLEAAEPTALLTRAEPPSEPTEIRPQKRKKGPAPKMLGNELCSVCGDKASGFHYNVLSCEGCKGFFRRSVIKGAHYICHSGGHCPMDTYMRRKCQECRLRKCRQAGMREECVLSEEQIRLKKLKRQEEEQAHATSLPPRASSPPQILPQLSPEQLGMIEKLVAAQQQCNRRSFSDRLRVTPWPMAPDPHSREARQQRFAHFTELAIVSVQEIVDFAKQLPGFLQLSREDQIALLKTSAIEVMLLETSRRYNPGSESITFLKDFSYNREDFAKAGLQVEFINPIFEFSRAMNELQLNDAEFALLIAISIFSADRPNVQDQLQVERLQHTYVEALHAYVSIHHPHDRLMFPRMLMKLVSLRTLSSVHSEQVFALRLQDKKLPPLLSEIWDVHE
Sequence of Nuclear receptor subfamily 1 group I member 3 (Homo sapiens) (Q14994 whole entry, looked up, the tested form may be a part): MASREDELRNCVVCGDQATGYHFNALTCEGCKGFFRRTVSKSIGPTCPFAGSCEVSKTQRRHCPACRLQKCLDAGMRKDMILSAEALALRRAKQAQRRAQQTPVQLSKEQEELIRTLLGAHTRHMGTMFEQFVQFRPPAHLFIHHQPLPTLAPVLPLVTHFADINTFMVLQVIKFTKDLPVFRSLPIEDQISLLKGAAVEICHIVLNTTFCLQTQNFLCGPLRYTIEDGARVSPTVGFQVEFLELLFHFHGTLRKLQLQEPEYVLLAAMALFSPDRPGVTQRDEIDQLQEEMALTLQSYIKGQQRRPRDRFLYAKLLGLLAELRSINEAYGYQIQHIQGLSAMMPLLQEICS
Sequence of Glucocorticoid receptor (Homo sapiens) (P04150 whole entry, looked up, the tested form may be a part): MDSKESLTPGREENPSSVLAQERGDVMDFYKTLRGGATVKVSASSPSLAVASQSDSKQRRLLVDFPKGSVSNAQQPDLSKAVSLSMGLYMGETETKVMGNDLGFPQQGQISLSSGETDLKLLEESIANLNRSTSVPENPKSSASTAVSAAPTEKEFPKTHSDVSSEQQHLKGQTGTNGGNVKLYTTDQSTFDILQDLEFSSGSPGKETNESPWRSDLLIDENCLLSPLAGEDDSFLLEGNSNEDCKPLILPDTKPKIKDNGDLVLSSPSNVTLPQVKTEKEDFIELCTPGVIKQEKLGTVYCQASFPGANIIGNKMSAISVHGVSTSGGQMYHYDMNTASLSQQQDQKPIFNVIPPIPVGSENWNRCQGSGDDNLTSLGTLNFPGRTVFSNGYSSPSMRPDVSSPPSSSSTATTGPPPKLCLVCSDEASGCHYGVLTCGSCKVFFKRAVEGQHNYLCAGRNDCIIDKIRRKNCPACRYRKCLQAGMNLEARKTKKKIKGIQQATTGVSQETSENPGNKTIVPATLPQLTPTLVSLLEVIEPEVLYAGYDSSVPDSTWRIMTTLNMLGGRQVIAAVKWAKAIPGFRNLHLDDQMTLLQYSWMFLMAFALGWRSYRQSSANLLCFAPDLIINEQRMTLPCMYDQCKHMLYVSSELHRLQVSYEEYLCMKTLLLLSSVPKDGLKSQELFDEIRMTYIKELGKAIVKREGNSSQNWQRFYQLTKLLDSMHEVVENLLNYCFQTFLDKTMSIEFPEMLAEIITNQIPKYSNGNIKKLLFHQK
Sequence of Estrogen receptor (Homo sapiens) (P03372 whole entry, looked up, the tested form may be a part): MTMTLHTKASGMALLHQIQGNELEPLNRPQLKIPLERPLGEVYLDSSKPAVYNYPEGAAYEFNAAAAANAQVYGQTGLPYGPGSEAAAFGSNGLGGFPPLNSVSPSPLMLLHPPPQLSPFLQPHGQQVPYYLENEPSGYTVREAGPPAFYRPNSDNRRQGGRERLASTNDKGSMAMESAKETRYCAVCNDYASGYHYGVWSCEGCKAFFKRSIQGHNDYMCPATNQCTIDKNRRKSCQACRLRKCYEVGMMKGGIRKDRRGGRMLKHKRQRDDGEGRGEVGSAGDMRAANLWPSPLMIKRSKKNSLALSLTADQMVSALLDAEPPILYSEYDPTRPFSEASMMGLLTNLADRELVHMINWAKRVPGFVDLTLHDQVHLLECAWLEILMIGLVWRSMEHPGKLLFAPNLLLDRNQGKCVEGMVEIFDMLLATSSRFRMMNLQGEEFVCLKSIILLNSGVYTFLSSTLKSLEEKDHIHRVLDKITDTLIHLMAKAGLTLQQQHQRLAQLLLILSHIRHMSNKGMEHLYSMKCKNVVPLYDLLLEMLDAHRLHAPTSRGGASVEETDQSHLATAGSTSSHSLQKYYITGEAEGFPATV
Sequence of Oxysterols receptor LXR-beta (Homo sapiens) (P55055 whole entry, looked up, the tested form may be a part): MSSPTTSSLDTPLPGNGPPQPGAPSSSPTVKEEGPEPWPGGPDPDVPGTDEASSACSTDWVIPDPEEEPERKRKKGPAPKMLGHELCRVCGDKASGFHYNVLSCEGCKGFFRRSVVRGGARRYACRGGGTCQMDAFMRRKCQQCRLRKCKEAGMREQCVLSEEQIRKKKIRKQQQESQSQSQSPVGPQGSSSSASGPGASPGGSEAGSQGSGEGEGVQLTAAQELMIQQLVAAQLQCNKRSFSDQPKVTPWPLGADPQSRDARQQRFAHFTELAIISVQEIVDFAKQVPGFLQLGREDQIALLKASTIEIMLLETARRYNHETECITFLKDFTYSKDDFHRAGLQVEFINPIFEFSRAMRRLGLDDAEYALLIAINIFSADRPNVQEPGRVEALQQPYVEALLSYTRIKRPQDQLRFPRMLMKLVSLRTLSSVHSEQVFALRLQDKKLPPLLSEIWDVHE
Sequence of Transcriptional activator Myb (Homo sapiens) (P10242 whole entry, looked up): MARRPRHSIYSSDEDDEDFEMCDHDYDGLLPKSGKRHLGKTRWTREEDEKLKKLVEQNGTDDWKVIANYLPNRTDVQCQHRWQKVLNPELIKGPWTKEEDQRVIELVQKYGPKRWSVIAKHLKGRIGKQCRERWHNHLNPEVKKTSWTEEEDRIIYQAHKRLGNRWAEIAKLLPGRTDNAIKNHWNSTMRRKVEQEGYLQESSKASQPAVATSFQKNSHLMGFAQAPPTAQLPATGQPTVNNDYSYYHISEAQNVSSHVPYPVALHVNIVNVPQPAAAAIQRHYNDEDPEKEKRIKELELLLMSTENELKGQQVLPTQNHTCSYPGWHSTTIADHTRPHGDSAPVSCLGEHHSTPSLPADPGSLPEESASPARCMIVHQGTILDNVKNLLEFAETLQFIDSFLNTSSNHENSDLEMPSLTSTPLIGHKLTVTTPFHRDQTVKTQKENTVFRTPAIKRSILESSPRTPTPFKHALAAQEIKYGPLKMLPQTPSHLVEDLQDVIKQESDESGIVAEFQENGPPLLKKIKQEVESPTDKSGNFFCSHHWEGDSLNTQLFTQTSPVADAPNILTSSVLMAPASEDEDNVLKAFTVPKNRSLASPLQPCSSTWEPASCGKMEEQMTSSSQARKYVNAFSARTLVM
Sequence of Steroid hormone receptor ERR1 (Homo sapiens) (P11474 whole entry, looked up, the tested form may be a part): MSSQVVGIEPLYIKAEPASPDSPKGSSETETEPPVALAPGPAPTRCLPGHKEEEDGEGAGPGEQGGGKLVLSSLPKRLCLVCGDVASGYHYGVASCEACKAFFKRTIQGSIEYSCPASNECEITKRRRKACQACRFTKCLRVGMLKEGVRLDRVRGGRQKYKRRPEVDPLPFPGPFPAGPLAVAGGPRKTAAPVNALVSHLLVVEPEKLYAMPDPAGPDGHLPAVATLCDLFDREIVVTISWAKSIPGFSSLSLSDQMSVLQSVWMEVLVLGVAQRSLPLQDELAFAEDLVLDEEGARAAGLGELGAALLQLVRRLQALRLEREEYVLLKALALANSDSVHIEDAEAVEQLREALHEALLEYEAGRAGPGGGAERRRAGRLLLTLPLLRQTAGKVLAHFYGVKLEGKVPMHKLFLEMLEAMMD

For the compound `C=C1CC[C@H]2O[C@]2(C)CC[C@@H]2[C@@H]1CC2(C)C`, the compound was called inactive in [1], in test [2], in [3], in test [4], in test [5] and in test [6]. The compound was classed as inactive in test [7], in test [8], in test [9], in test [10], in test [11] and in [12]. Moreover, the result in test [13], in [14], in test [15] and in test [16] was inactive.

Consider `CCC=C(C)C=O`, for which the outcome in test [1], in [2], in test [4], in test [5], in test [17] and in [8] was inactive. The outcome in test [18], in [9], in test [10], in [12], in test [19] and in test [13] was inactive. The result in test [14] and in [16] was inactive. Also, the values for the AC50 in test [3] and in [6] were 0.643 µM (active) and 15.3 µM (active), respectively.

Regarding `[O-]/[N+](=N\O)c1ccccc1`, the result in test [1], in test [2], in test [3], in test [4], in test [5] and in test [17] was inactive. Moreover, the result in [7], in test [11], in test [19], in test [13], in test [14] and in test [16] was inactive. Also, in [6], the AC50 was 42.3 µM (active).

`NC(=O)c1cnccn1`: the result in test [1], in [2], in test [3], in test [4], in [5] and in test [6] was inactive. Moreover, the compound was called inactive in test [7], in [18], in test [9], in test [12], in test [19] and in [13]. In addition, the compound was classed as inactive in test [15] and in test [16].

Regarding `CN(C)CCC=C1c2ccccc2CCc2ccccc21`, the AC50 in test [1] is 22.1 µM (active); in test [4] it was 23.7 µM (active); in [7], 40 µM (active). The result in [2], in test [3], in [5], in test [6], in test [8] and in test [9] was inactive. The compound was classed as inactive in test [10], in test [11], in [14] and in [16].

The values above are taken from PubChem BioAssay (EPA / NIEHS).
